# Assay results taken from ChEMBL document CHEMBL3988442, “University of Dundee, Small-Polar-MMV Screening Library” (2021).
# Hit rate of the full screen: of about 66,000 compounds, about 960 (1.5%) showed an effect of 50% or more. Only a selection was taken, and strong results are over-represented in it overall.
# Tested on: Trypanosoma brucei
# Assay: Trypanosoma brucei 72 hour study
# Format: functional, organism-based
# Design: scale not given: in the data most compounds retested in dose-response had high values
smiles,measurement,setting,value
Cc1nnc2n1CCN(C(=O)CN(C)Cc1ccccc1)C2,Percent Effect,"30.3 µM, […]",-14.91%
O=C(NCC1CCOCC1)[C@@H]1CC[C@@H]2[C@@H](CCN2Cc2ccncc2)O1.O=C(O)C(F)(F)F.O=C(O)C(F)(F)F,Percent Effect,"30.3 µM, […]",-62.66%
CCc1noc(CCC(=O)N[C@@H]2CC[C@@H](n3ccnc3C)[C@@H]2O)n1,Percent Effect,"30.3 µM, […]",-7.313%
O=C(O)C(F)(F)F.c1coc(CN2CCO[C@H]3[C@H](OCC4CC4)CC[C@@H]32)c1,Percent Effect,"30.3 µM, […]",0.4404%
c1cc(NCc2ccsc2)cc(-c2nnc[nH]2)c1,Percent Effect,"30 µM, 30.03 µM",-50.24%
Oc1c(F)cc(CNc2cccc(-c3nnc[nH]3)c2)cc1F,Percent Effect,"30 µM, 30.03 µM",-51.33%
Oc1ccc(Br)c(CNc2cccc(-c3nnc[nH]3)c2)c1,Percent Effect,"30 µM, 30.03 µM",56.16%
CCCc1nc2c(c(C)c(C)n2Cc2cccnc2)c(N)c1CC,Percent Effect,"30.3 µM, […]",26.57%
CCCc1nc2c(c(C)c(C)n2Cc2ccccn2)c(N)c1CC,Percent Effect,"30.3 µM, […]",99.32%
CCCc1nc2c(c(C)c(C)n2Cc2ccncc2)c(N)c1CC,Percent Effect,"30.3 µM, […]",11.66%
COc1cccc(-c2noc(C3CCN(Cc4ccc(C)cc4)C3)n2)c1.Cl (configuration not stated),Percent Effect,"30.3 µM, […]",4.598%
Cc1nc(=O)c2ccccc2n1C1=CCN(CC(=O)N2CCCC2)CC1,Percent Effect,"30.3 µM, […]",9.131%
COc1ccc(C(=O)N2C[C@@H](CN3CCCCC3)[C@@H](CO)C2)cc1Cl,Percent Effect,"30 µM, 30.03 µM",22.63%
CCCOc1c(Cl)cc(C(=O)N2CCOC23CCN(C)CC3)cc1Cl,Percent Effect,"30 µM, 30.03 µM",-15.42%
COc1cc(C(=O)N2CCCS2(=O)=O)cc(Cl)c1OC,Percent Effect,"30 µM, 30.03 µM",-12.01%
COCC1CC2(CCN(C(=O)c3ccc(OC)c(Cl)c3)CC2)CO1 (configuration not stated),Percent Effect,"30 µM, 30.03 µM",-6.719%
CCN1CCC2(CC1)OCCN2C(=O)c1ccc(OC)c(Cl)c1.Cl,Percent Effect,"30 µM, 30.03 µM",50.46%
CCN1CCC2(CC1)OCCN2C(=O)c1cc(Cl)c(OC)c(Cl)c1.Cl,Percent Effect,"30 µM, 30.03 µM",89.37%
COc1ccc(-c2cc3nn(CC(=O)NC(C)C)c(=O)n3c(C)n2)cc1,Percent Effect,"30 µM, 30.03 µM",-13.21%
Cc1cc(C)cc(CN2CCN(Cc3cccc(CCN)c3)CC2=O)c1,Percent Effect,"30 µM, 30.03 µM",35.33%
CCc1cc(CN2C[C@H]3CC[C@@H]2CN(C2Cc4ccccc4C2)C3)on1,Percent Effect,"30 µM, 30.03 µM",10.13%
Cc1nnc(CN2CCCC2c2ccsc2)o1 (configuration not stated),Percent Effect,"30.3 µM, […]",-40.61%
Cc1nnc(CN2CCCC2c2ccc(Cl)c(Cl)c2)o1 (configuration not stated),Percent Effect,"30.3 µM, […]",3.085%
Cc1nnc(CN2CCCC2c2ccc(C(C)(C)C)cc2)o1 (configuration not stated),Percent Effect,"30.3 µM, […]",86.15%
Cc1ccc(CN(CCCn2ccnc2)Cc2cc(F)ccc2F)s1.O=C(O)CC(O)(CC(=O)O)C(=O)O,Percent Effect,"30.3 µM, […]",-12.95%
Cc1ccccc1-n1cnnc1SCCOCC1CCCO1 (configuration not stated),Percent Effect,"30 µM, 30.03 µM",-22.78%
Cc1ccccc1-n1cnnc1SCC1CCCCO1 (configuration not stated),Percent Effect,"30 µM, 30.03 µM",69.07%
Cc1ccccc1-n1cnnc1SCC(=O)NCC1CCCO1 (configuration not stated),Percent Effect,"30 µM, 30.03 µM",-21.19%
O=C(CCc1cccs1)N1CCCC(n2ccnc2)C1 (configuration not stated),Percent Effect,10 µM,-23.55%
same,Percent Effect,"30.3 µM, […]",37.83%
Cc1cc(NC(=O)NC2CCN(C(C)C)CC2)c2ncccc2c1,Percent Effect,"30 µM, 30.03 µM",56.47%
Cc1cc(NC(=O)N2CCCC2C(=O)NC2CC2)c2ncccc2c1 (configuration not stated),Percent Effect,"30 µM, 30.03 µM",-28.65%
Cc1cc(NC(=O)N2CCCC2C(C)(C)O)c2ncccc2c1 (configuration not stated),Percent Effect,"30 µM, 30.03 µM",-36.24%
Cl.c1cn(-c2cncc(C3CCNCC3)n2)cn1,Percent Effect,"30.3 µM, […]",-40.04%
CN(C)C(=O)CN1CCC2(COCc3cnc(-c4cccnc4)nc32)C1.O=C(O)C(F)(F)F.O=C(O)C(F)(F)F (configuration not stated),Percent Effect,"30.3 µM, […]",-72.36%
CN(C)C(=O)c1n[nH]c2c1CN(CC1CCCCC1)C2.O=C(O)C(F)(F)F.O=C(O)C(F)(F)F,Percent Effect,"30.3 µM, […]",-36.34%
CC(C)(C)CCN1CCN(c2snc(Cl)c2C#N)CC1,Percent Effect,"30.3 µM, […]",100.4%
CC(=O)N1CCN(CCNc2snc(Cl)c2C#N)CC1,Percent Effect,"30 µM, 30.03 µM",1.028%
N#Cc1c(Cl)nsc1NCc1ccc(N2CCC(CO)CC2)cc1,Percent Effect,"30 µM, 30.03 µM",-28.26%
N#Cc1c(Cl)nsc1N1CCN(CC2CCCCC2)CC1,Percent Effect,"30.3 µM, […]",100.2%
CC(=O)N1CCN(C(=O)CCNc2snc(Cl)c2C#N)CC1,Percent Effect,"30 µM, 30.03 µM",-13.74%
N#Cc1c(Cl)nsc1N1CCN(CC2CC2)CC1,Percent Effect,"30.3 µM, […]",-23.59%
CC(C)COCC1CN(C(=O)c2cscn2)Cc2ncn(C)c21.O=C(O)C(F)(F)F (configuration not stated),Percent Effect,"30.3 µM, […]",-83.42%
CN(C)CCOCc1cncc2c1CCN(Cc1ccccn1)C2.O=C(O)C(F)(F)F.O=C(O)C(F)(F)F.O=C(O)C(F)(F)F,Percent Effect,"30.3 µM, […]",-28.23%
Cc1nc(CN2CC[C@H]3[C@@H]2CCC(=O)N3c2cnn(C)c2)cs1.O=C(O)C(F)(F)F,Percent Effect,"30.3 µM, […]",-10.95%
Cc1ccc(CN(CCCn2ccnc2)Cc2c[nH]nc2C(C)(C)C)s1.O=C(O)CC(O)(CC(=O)O)C(=O)O,Percent Effect,"30.3 µM, […]",-172%
Cc1ccc(C(NC(=O)C2CC2)c2cccc(S(C)(=O)=O)c2)cc1 (configuration not stated),Percent Effect,"30 µM, 30.03 µM",-25.5%
CN(C)C(=O)CCNC(=O)Nc1sc2ccccc2c1Cl,Percent Effect,"30.3 µM, […]",-534.4%
CN(C)CC(C)(O)CNC(=O)Nc1sc2ccccc2c1Cl (configuration not stated),Percent Effect,"30.3 µM, […]",103.3%
CS(=O)(=O)CCNC(=O)Nc1sc2ccccc2c1Cl,Percent Effect,"30.3 µM, […]",-157.9%
Cn1nc(COCC2CC2)c2c1CCN(Cc1cccs1)C2.O=C(O)C(F)(F)F,Percent Effect,"30.3 µM, […]",-72.61%
O=C(O)C(F)(F)F.c1cncc(N2CCCn3nnc(COCC4CC4)c3C2)c1,Percent Effect,"30.3 µM, […]",-2.195%
CN(C)CCN1C(=O)CCCC12CCCN(C(=O)c1cc[nH]n1)C2.O=C(O)C(F)(F)F (configuration not stated),Percent Effect,"30.3 µM, […]",-2.017%
CCOc1ncccc1CNC(=O)NC(C)Cn1cccn1 (configuration not stated),Percent Effect,10 µM,-0.2891%
same,Percent Effect,"30.3 µM, […]",0.8601%
Cc1cc(C)n(C2CCCN(C(=O)c3cccc(F)c3F)C2)n1 (configuration not stated),Percent Effect,"30 µM, 30.03 µM",-91.58%
Cc1nc(C)n(C2CCCN(C(=O)c3ccc(F)cc3F)C2)n1 (configuration not stated),Percent Effect,"30 µM, 30.03 µM",1.062%
Cc1cc(C)n(C2CCCN(C(=O)c3ccc(F)cc3F)C2)n1 (configuration not stated),Percent Effect,"30 µM, 30.03 µM",59.51%
Cn1cc(N2C(=O)CC[C@@H]3[C@H]2CCN3CC2CCOCC2)cn1.O=C(O)C(F)(F)F,Percent Effect,"30.3 µM, […]",-7.648%
CC(=O)N1CCC2(CCN(Cc3ccccn3)C2=O)C1.O=C(O)C(F)(F)F (configuration not stated),Percent Effect,"30 µM, 30.03 µM",1.584%
Clc1cccc(N2CCC(NCc3cc[nH]n3)C2)c1 (configuration not stated),Percent Effect,"30 µM, 30.03 µM",15.76%
Clc1cc(Cl)cc(CN2CCC(NCc3cc[nH]n3)CC2)c1,Percent Effect,"30.3 µM, […]",90.13%
Clc1cc(Cl)cc(CN2CCC(NCc3ncc[nH]3)CC2)c1,Percent Effect,"30.3 µM, […]",-65.03%
Cc1ccc(CN2CCc3ncc(CNC(=O)C4CCC4)n3CC2)o1.O=C(O)C(F)(F)F,Percent Effect,"30.3 µM, […]",-36.54%
CCC(C)(C)n1nnnc1C(c1cccs1)N1CCCCC1 (configuration not stated),Percent Effect,"30.3 µM, […]",13.9%
CCC(C)(C)n1nnnc1C(c1cccs1)N1CCc2ccccc21 (configuration not stated),Percent Effect,"30.3 µM, […]",72.61%
Cc1noc(C)c1C(=O)NCC(C)N1CCc2ccccc21 (configuration not stated),Percent Effect,10 µM,-61.25%
CCC(C)(C)n1nnnc1C(c1cccs1)N1CCc2ccccc2C1 (configuration not stated),Percent Effect,"30.3 µM, […]",99.92%
CCC(CNC(=O)c1ccccn1)N1CCc2ccccc2C1 (configuration not stated),Percent Effect,"30 µM, 30.03 µM",-43.95%
COc1ccc(-c2n[nH]c(C)c2CC(=O)N2CCOCC2)cc1,Percent Effect,"30 µM, 30.03 µM",6.943%
CNC(=O)c1cc2c(nc1NCC1CC1)CCN(S(C)(=O)=O)CC2.O=C(O)C(F)(F)F,Percent Effect,"30 µM, 30.03 µM",-3.721%
Cc1csc(C(=O)N2CC[C@H](Oc3cccnc3C)[C@@H](O)CC2)c1,Percent Effect,"30.3 µM, […]",-24.66%
COc1ccc(CN2CCn3cccc3C2C)cc1F (configuration not stated),Percent Effect,"30 µM, 30.03 µM",11.74%
N#Cc1cccc(CN2C(=O)C3(CCNCC3)Nc3ccccc32)c1,Percent Effect,"30 µM, 30.03 µM",83.34%
CC(C)c1ccc(CN2C(=O)C3(CCNCC3)Nc3ccccc32)cc1,Percent Effect,"30 µM, 30.03 µM",101.9%
N#Cc1cccc(CN2C(=O)c3ccccc3CS2(=O)=O)c1,Percent Effect,"30 µM, 30.03 µM",-36.86%
C=Cc1ccc(CN2C(=O)C3(CCNCC3)Nc3ccccc32)cc1,Percent Effect,"30 µM, 30.03 µM",-41.13%
NC(=O)c1ccc(CN2C(=O)C3(CCNCC3)Nc3ccccc32)cc1,Percent Effect,"30 µM, 30.03 µM",8.328%
CN1CC2(CCN(Cc3cccc(C#N)c3)CC2)CC1=O,Percent Effect,"30 µM, 30.03 µM",-2.169%
O=C(O)C(F)(F)F.O=C(O)C(F)(F)F.c1cc(CN2Cc3nccn3CC(Cn3cncn3)C2)ccn1 (configuration not stated),Percent Effect,"30 µM, 30.03 µM",-13.09%
CNC(=O)CN1CCc2c(CNc3nccs3)n[nH]c2C1.O=C(O)C(F)(F)F,Percent Effect,"30 µM, 30.03 µM",-11.16%
CCN1CC(CN(C)c2cc(C)nc(N)n2)Oc2ccccc21 (configuration not stated),Percent Effect,"30.3 µM, […]",98.13%
Cc1cc(N(C)CC2COc3ccccc3O2)nc(N)n1 (configuration not stated),Percent Effect,"30.3 µM, […]",-9.48%
Cc1cc(N(C)CC2COc3ccccc3O2)nc(C)n1 (configuration not stated),Percent Effect,"30.3 µM, […]",-13.97%
CC(C)CS(=O)(=O)N1C[C@H]2C[C@H](C(=O)Nc3cccnc3)[C@@H](C1)O2,Percent Effect,"30 µM, 30.03 µM",-5.396%
COCCO[C@H]1CCN(c2ccc(C)nn2)[C@H]1Cc1cccnc1.O=C(O)C(F)(F)F.O=C(O)C(F)(F)F,Percent Effect,"30.3 µM, […]",-12.33%
COc1ccccc1CN1C[C@@H]2COC[C@]2(COc2cccnc2)C1.O=C(O)C(F)(F)F.O=C(O)C(F)(F)F,Percent Effect,"30 µM, 30.03 µM",-13.45%
COc1cc(N2C[C@@H]3COC[C@]3(COc3ncccc3F)C2)ncn1.O=C(O)C(F)(F)F.O=C(O)C(F)(F)F,Percent Effect,"30 µM, 30.03 µM",51.8%
COc1ccccc1CN1C[C@@H]2COC[C@]2(COCc2ccncc2)C1.O=C(O)C(F)(F)F.O=C(O)C(F)(F)F,Percent Effect,"30 µM, 30.03 µM",59.56%
COc1cc(N2C[C@@H]3COC[C@]3(COc3ccccn3)C2)ncn1.O=C(O)C(F)(F)F.O=C(O)C(F)(F)F,Percent Effect,"30.3 µM, […]",-11.8%
Fc1cccc(CN2C[C@@H]3COC[C@]3(COCc3ccncc3)C2)c1.O=C(O)C(F)(F)F.O=C(O)C(F)(F)F,Percent Effect,"30 µM, 30.03 µM",-8.118%
COc1cc(N2C[C@@H]3COC[C@]3(COCc3ccccn3)C2)ncn1.O=C(O)C(F)(F)F.O=C(O)C(F)(F)F,Percent Effect,"30 µM, 30.03 µM",-23.44%
